In the library only some 4.5% were active in any assay of this set; here they are far more common.
DAX1 inh-1 – inhibitors of DAX1 repression of SF-1 activated StAR promoter; AID 652010; 370,000 compounds, 1.1% hits; HEK293T StAR-luciferase reporter, SF-1/DAX-1 repression relief; inhibition, % at 6.8 µM;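 active = inhibition above the mean over all tested compounds plus 3 SD, cut at about 3.6% in these data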;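 also: 0% = DAX-1 cells with DMSO and 100% = cells lacking DAX-1 with DMSO; higher inhibition means more luminescence from relief of DAX-1 repression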
hgDAF-12 ag – hgDAF-12 agonism, primary luciferase screen; HEK293 GAL4-hgDAF12 UAS-luciferase reporter, agonist luminescence; normalized to butyrate control; activation, % at 6.8 µM; 370,000 compounds, 1.8% hits;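 active = activation above a cutoff set at the mean of all screened compounds plus 3 SD, cut at about 10% in these data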;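 also: 0% = DMSO wells and 100% = sodium butyrate wells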
hcDAF-12 act – activates DAF-12 receptor from parasite H. contortus; HEK293 hcDAF-12 lit1-tk-luc reporter, luminescence; 0% DMSO, 100% Δ7-dafachronic acid; activation, % at 6.8 µM; 370,000 compounds, 1.4% hits; AID 652067;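 active = activation above the mean of all tested compounds plus 3 SD, cut at about 5.5% in these data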;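 also: 100% = response to 3 µM Δ7-dafachronic acid high control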
ssDAF12 agonist – activates DAF-12 receptor from parasite S. stercoralis. HEK293 ssDAF-12/GRIP1 lit1-tk-luc reporter, luminescence; % of 3 µM dafachronic acid response. activation, % at 6.8 µM. 370,000 compounds, 1% hits. AID 652126;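 active = activation above the mean over all tested compounds plus 3 SD, cut at about 0.9% in these data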;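 also: 0% = DMSO-only wells and 100% = 3 µM delta7-dafachronic acid wells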
FXN GAA850 act – frataxin GAA850 promoter activation; HEK293 lucGAA850 FXN promoter luciferase reporter, 24 h; percent of 10 µM SAHA response; activation, % at 6 µM; 360,000 compounds, 0.56% hits; AID 540364;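 active = activation above the average of all compounds screened plus 3 SD, cutoff fixed separately per campaign, cut at about 7.5% in these data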;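 also: 0% = DMSO wells and 100% = 10 µM SAHA wells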
DAX1 inh-2 – NR0B1 (DAX1) inhibition; P51843; HEK293 Gal4-DAX1 luciferase reporter, luminescence; inhibition, % at 6.75 µM; 340,000 compounds, 0.99% hits;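 active = inhibition above the mean over all tested compounds plus 3 SD, cut at about 4.2% in these data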;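 also: 0% = DAX1-transfected cells with DMSO and 100% = empty-vector control cells with DMSO; inhibition shows as a rise in luminescence from relieved DAX1 repression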
Target sequence (P51843 207-470 limits assumed): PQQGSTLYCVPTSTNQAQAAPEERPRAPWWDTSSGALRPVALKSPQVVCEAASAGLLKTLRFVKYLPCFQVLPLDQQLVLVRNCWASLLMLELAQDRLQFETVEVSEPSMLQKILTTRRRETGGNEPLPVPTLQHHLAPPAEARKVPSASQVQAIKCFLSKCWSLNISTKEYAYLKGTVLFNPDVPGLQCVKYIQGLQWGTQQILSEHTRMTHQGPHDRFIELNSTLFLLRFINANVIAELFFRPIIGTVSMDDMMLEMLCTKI
DAX1 conf – confirmation of human DAX1 (NR0B1) inhibitors | shares compounds with DAX1 inh-1 | HEK293T StAR-promoter luciferase reporter, SF-1/DAX-1 repression | inhibition, % at 6.8 µM | 2,400 compounds, 87% hits | AID 652134;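 active = inhibition above the average of every tested compound plus 3 SD, cut at about 3.8% in these data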;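 also: 0% = DAX-1 cells with DMSO and 100% = no DAX-1 control cells with DMSO; active compounds raise luminescence by relieving repression of the StAR reporter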
SF1 AF2mut Luc – nonselective inhibitor or artifact in SF-1 mutant DAX1 counter-screen | inhibition, % at 6.8 µM | HEK293 StAR-luciferase, SF-1 AF2 mutant, luminescence | AID 652136 | shares compounds with DAX1 inh-1 | 2,400 compounds, 78% hits;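 active = inhibition above the mean of all tested compounds plus 3 SD, cut at about 3% in these data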;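 also: 0% = DAX-1 transfected cells with DMSO and 100% = cells without DAX-1 with DMSO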
LXR ag – activates human LXR-beta, counter-screen for hcDAF-12 agonists; shares compounds with hcDAF-12 act; HEK293 Gal4-LXR tk-luc reporter, luminescence, 24 h; normalized: DMSO 0%, positive control 100%; activation, % at 6.8 µM; 3,400 tested, under 10 active; AID 743027;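 active = mean percent activation of the reporter above a cutoff set as the average over tested compounds plus their standard deviation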
Target sequence (P55055 whole entry, looked up, the tested form may be a part): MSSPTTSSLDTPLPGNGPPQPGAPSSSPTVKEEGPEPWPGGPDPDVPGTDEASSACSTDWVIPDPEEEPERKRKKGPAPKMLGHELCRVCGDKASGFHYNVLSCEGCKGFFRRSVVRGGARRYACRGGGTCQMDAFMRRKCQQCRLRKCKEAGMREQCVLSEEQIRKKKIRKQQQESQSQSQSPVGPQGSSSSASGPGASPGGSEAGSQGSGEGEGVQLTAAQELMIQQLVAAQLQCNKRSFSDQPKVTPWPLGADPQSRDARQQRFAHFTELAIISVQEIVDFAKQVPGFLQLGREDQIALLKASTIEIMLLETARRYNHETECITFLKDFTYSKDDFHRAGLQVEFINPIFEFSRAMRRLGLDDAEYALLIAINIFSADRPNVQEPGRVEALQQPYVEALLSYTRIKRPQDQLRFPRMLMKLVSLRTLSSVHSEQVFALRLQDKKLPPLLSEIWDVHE
hcDAF12 conf – hcDAF-12 agonism, confirmation assay; activation, % at 6.8 µM; 3,400 compounds, 61% hits; HEK293 hcDAF-12 lit1-tk-luc reporter, luminescence; % of Δ7-dafachronic acid response; shares compounds with hcDAF-12 act; AID 743032;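 active = mean activation across triplicate tests above the threshold derived from the earlier primary screen, cut at about 5.5% in these data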;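 also: 0% = DMSO only wells and 100% = 3 µM Δ7-dafachronic acid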
hgDAF12 conf – hgDAF-12 agonism, confirmation assay; AID 743050; activation, % at 6.8 µM; 3,300 compounds, 80% hits; HEK293 GAL4-hgDAF12 luciferase reporter, agonist mode; percent of butyrate response; shares compounds with hgDAF-12 ag;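 active = mean activation over triplicate wells above the hit cutoff derived from the earlier primary screen, cut at about 11% in these data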;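 also: 0% = DMSO low control and 100% = 2 mM sodium butyrate high control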
LXRb DAF12 ctr – counter-screen for DAF-12 agonists: agonists of human LXR-beta; activation, % at 6.8 µM; HEK293 Gal4-LXR luciferase reporter, 24 h; 3,300 tested, under 10 active; shares compounds with hgDAF-12 ag;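 active = mean activation of the triplicate above a set limit carried over from the primary screen, none filed active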
Numbers without * were called inactive; . = not tested or not shown; ! = not active in a repeat.

SMILES	DAX1 inh-1	hgDAF-12 ag	hcDAF-12 act	ssDAF12 agonist	FXN GAA850 act	DAX1 inh-2	DAX1 conf	SF1 AF2mut Luc	hgDAF12 conf	LXRb DAF12 ctr	others
CCCCCCCCS(=O)C1CCS(=O)(=O)C1 (stereo not given)	1	0	1	-1	-1	0	.	.	.	.
Cc1ccc(CC(=O)NC2CCCc3ccccc32)cc1C (stereo not given)	0	0	-3	-1	0	-1	.	.	.	.
CCOc1ccc(NC(=O)c2ccccc2CO)cc1	2	7	0	-1	1	0	.	.	.	.
COc1ccc(C(=O)O/N=C(\N)c2cccc(C)c2)cc1OC	0	2	0	0	1	3	.	.	.	.
Cc1ccc(NC(=S)N/C(=N/S(=O)(=O)c2ccccc2)c2ccccc2)cc1	5.6*!	18*!	2	0	6	3	3	3	13*	0
Oc1ccc(N=Nc2n[nH]c(-c3ccccc3)n2)cc1	7.1*	15*	5	1	3	0	15*	9.2*	17*	1
COc1ccc(-c2csc(N3C(=O)CNC3=S)n2)cc1	5.5*	17*	8.2*	1.1*	6	-2	14*	6.6*	16*	1	LXR ag=2;hcDAF12 conf=8.8*
C/C(=N/NC(=O)c1cccs1)c1cccc(N)c1	5.8*	16*	7.0*	0	5	6.0*	5.5*	2	10	0	LXR ag=1;hcDAF12 conf=4
O=C1C=CN(C2OC(CO)C(O)C2O)C(=O)C1 (stereo not given)	-2	-8	-2	-1	-2	-1	.	.	.	.
CCOc1ccc2oc(C(=O)Nc3nccs3)c(C)c2c1	7.2*	14*	5.9*	0	5	2	15*	7.5*	21*	1
COc1ccc2nc(NCc3ccc(OC)c(OC)c3OC)sc2c1	0	-1	-2	-1	3	1	.	.	.	.
Cc1ncc(C(=O)Nc2ccccc2)[nH]1	4.7*	21*	4	1	3	3	11*	6.9*	13*	0
Cn1ccsc1=NC(=O)c1ccc(Cl)cc1	4.6*	14*	9.4*	1.1*	5	1	8.9*	7.7*	12*	0	LXR ag=1;hcDAF12 conf=7.9*
O=C1c2ccccc2C(=O)C1c1ccnc2ccccc12	5.3*	21*	24*	5.1*	2	2	-2	-4	8	1	LXR ag=1;hcDAF12 conf=18*
Cc1ccc(NC(=O)N2CCc3ccccc32)cc1C	7.4*	16*	15*	1.2*	2	-2	16*	8.4*	25*	1	LXR ag=2;hcDAF12 conf=9.4*
O=C(OC12CCCN(C1)/C(=C/c1cccnc1)C2)c1ccccc1 (stereo not given)	-2	-5	-5	-2	.	.	.	.	.	.
CC1(C)OC(C)(C)C(=N/O)/C1=N\N	0	-5	0	-1	.	.	.	.	.	.
O=C(/C=C/c1ccc([N+](=O)[O-])cc1)Nc1ncc([N+](=O)[O-])s1	7.4*	27*	12*	1	0	4	-6	-6	6	1	LXR ag=1;hcDAF12 conf=5.8*
Cc1ccc(Cn2cc(COC(=O)N3CCOCC3)nn2)cc1	0	6	-1	1	.	.	.	.	.	.
CC1CCC(CN2C(Nc3ccccc3)=NC[C@@H]2C)CC1 (stereo not given in full)	0	1	-1	-1	0	-1	.	.	.	.
O=S(=O)(c1ccccc1)N1CCN(C(=S)Nc2ccc(Br)cc2)CC1	0	0	-1	-1	-1	0	.	.	.	.
CC(=O)OCC(=O)Nc1ccc(N=Nc2ccccc2)cc1	4.8*	17*	4	1	4	0	10*	6.0*	14*	1
COc1ccc([C@H]2Cc3cc(O)cc(O)c3C(=O)O2)cc1O	5.2*	18*	14*	2.3*	5	4	20*	13*	25*	1	LXR ag=2;hcDAF12 conf=11*
O=c1cc(-c2ccccc2)oc2cc(O)cc(O)c12	5.7*	15*	0	-1	4	2	9.2*	2	13*	1
CCN(CC)c1ccc(C=C2C(=O)OC(c3ccccc3)OC2=O)cc1 (stereo not given)	-1	-1	-2	-1	0	2	.	.	.	.
SMILES	DAX1 inh-1	hgDAF-12 ag	hcDAF-12 act	ssDAF12 agonist	FXN GAA850 act	DAX1 inh-2	DAX1 conf	SF1 AF2mut Luc	hgDAF12 conf	LXRb DAF12 ctr	others
O=C(Nc1ccc2c(c1)OCCO2)c1cccs1	4.7*	19*	8.3*	1	5	0	15*	7.6*	13*	1	LXR ag=1;hcDAF12 conf=4
CCOC(=O)/C(N=Nc1c(C)n(C)n(-c2ccccc2)c1=O)=C(\C)O	0	0	0	-1	1	0	.	.	.	.
COc1ccccc1OCCNC(=O)c1ccc2c(c1)OCCO2	7.8*	17*	5	0	3	1	8.9*	6.0*	14*	1
COc1ccccc1Cc1c(-c2ccccc2)nc2ccc(C)cn12	5.2*	17*	4	0	.	.	1	4.3*	8	0
CC(=O)c1nn(-c2ccc(Cl)cc2)cc1C(=O)c1ccccc1	0	0	-2	-2	1	0	.	.	.	.
Nn1c(SCC(=O)Nc2ccc(OCc3ccccc3)cc2)nnc1-c1cc(-c2ccc(Cl)cc2)n[nH]1	-2	1	1	-1	.	.	.	.	.	.
O=C(NOCc1ccccc1)c1ccc([N+](=O)[O-])cc1	7.3*	15*	2	1.8*	3	0	9.7*	5.2*	12*	1
